Source: PubChem (National Center for Advancing Translational Sciences (NCATS))
Most compounds without a hit are left out; they make up all but 13% or so of the library.
HCMV inh = inhibitors of human cytomegalovirus. HFF cells, HCMV-luciferase reporter, 72 h; active compounds read low. activity change, negative = inhibition, % at 57.5 µM. actives 4.5% (n = 410,000); in the data active means activity change below about -60%; inconclusive means no clear call, values can overlap the other calls; inactive means above about -39%; further: on the % scale 0 is the no-effect control and ±100 the full control effect
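Compounds were evaluated in HFFs infected with an HCMV luciferase reporter virus (MOI 1 PFU/cell). Luciferase in lysates collected 72 h post infection served as the replication measure.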
Pf growth 48h = P. falciparum growth inhibition at 48 hours (one generation) | P. falciparum luciferase growth in erythrocytes, 48 h | Potency, µM (titrated, usually from 28.7 µM), inactives show top-dose activity change, negative = inhibition, usual class: inhibitors | actives 5.9% (n = 310,000) | AID 504832; further: potency means the concentration at half of the fitted maximal effect; on the % scale 0 is the no-effect control and ±100 the full control effect
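Parasite viability was followed by luminescence of a genomically integrated firefly luciferase. Cultures held 0.1% parasitemia at 2% hematocrit (final), incubated under 5% CO2 at 37 C.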
HCV inh = blocks hepatitis C virus; Huh7.5.1 HCVcc-Cre infection, luciferase reporter, 44 h; actives 3.4% (n = 340,000); Potency, µM (titrated, usually from 41.8 µM), for inactives: at the top dose activity change, negative = inhibition, actives largely listed as inhibitors; further: potency means the concentration at half of the fitted maximal effect; on the % scale 0 is the no-effect control and ±100 the full control effect
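A cell-based infection assay in which seeded cells (1,000 per well) receive test compound after 4 h, are inoculated with HCVcc-Cre at approximately 0.5 moi, and are incubated 44 h before luminescence detection.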
Pf growth 96h = inhibits malaria parasite growth, 96 h. AID 504834. actives 6.9% (n = 320,000). P. falciparum luciferase reporter growth, 96 h. Potency, µM (titrated, usually from 28.7 µM), inactives show at the top dose activity change, negative = inhibition, most hits filed as inhibitors; further: potency means the concentration at half of the fitted maximal effect; on the % scale 0 is the no-effect control and ±100 the full control effect
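Parasite growth measured via integrated firefly luciferase reporter in P. falciparum. Infected erythrocytes at 2% hematocrit, 0.05% parasitemia final were treated 96 hours at 37 C under 5% CO2, and luminescence was read.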
CLK4 cf ADPGlo = confirmation of inhibitors of human CDC-like kinase 4; AID 1969; actives 80% (n = 65); shares compounds with Pf growth 48h; recombinant Clk4, RS peptide, ADP-Glo luminescence; Potency, µM (top dose mostly 80 µM), inactives show at the top dose activity, negative = inhibition, usual class: inhibitors
Target sequence (Q9HAZ1 whole entry, looked up): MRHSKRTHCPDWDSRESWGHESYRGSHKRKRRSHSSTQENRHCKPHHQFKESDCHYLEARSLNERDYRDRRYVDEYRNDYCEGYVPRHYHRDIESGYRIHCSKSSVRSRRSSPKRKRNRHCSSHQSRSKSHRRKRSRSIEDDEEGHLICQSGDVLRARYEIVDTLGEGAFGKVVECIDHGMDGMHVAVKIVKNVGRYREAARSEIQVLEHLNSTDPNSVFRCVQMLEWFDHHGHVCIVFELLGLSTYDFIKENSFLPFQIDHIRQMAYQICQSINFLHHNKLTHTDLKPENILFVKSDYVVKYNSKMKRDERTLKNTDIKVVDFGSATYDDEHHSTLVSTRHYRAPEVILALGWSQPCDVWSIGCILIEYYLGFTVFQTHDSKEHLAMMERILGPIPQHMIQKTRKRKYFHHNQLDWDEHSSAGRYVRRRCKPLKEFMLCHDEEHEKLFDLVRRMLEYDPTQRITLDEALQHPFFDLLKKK
CLK4 cf ADP-FP = confirmation of human CDC-like kinase 4 (CLK4) inhibitors. shares compounds with Pf growth 48h. recombinant Clk4, ADP Transcreener FP, RS peptide. Potency, µM (titrated, usually from 80 µM), without a hit: top-dose activity, negative = inhibition, usual class: inhibitors. actives 70% (n = 65). AID 1983
The depositor's hits bear a star; ? = inconclusive; · = not tested or not shown; ! = not active in a repeat; [ ] = dose if it differs, or a comment. Unless noted, the call rests on the fitted dose curve; in most records, active means well fitted curve in the direction sought with a large enough effect; inconclusive means small, poorly fitted or top-dose-only effect, or another doubt; inactive means no such curve, though single readings can be large; an effect the other way counts as inactive or inconclusive.

SMILES | HCMV inh | Pf growth 48h | HCV inh | Pf growth 96h | CLK4 cf ADPGlo | CLK4 cf ADP-FP
CC1=C(N2CC2)C(=O)C(CO)=C(N2CC2)C1=O | -96.9* | · | ? | · | · | ·
CCN(CC)S(=O)(=O)c1ccc2c(c1)c(=O)c(C(=O)N(C)Cc1ccccc1)cn2C | -6.1 | · | · | · | · | ·
CN(Cc1ccco1)c1ncnc2ccc(-c3ccccc3Cl)cc12 | ? | 9.28µM* | · | ? | 10µM* | 15.8µM*
C#CCOCCOCCOCCNc1nc(N2CCN(C(=O)CCCCCCCCCCNC(=O)Cn3cc(C[C@@H](C)O)nn3)CC2)nc(N2CCN(C(=O)CCCCCCCCCCNC(=O)[C@@H](CCSC)n3cc(CCO)nn3)CC2)n1 | · | 0.185µM* | -12.8% | 0.147µM* | · | ·
CCN1CCN(c2ccc(NC(=O)c3ccco3)cc2)CC1 | -16.1 | 85.6% | -5.5% | 4.9% | · | ·
Cn1ccc2cc(-c3ccc4ncnc(NCc5cccc(F)c5)c4c3)ccc21 | · | 8.28µM* | · | 3.7µM* | ? | ?
COc1cccc(OCc2cc(=O)n3cc(C)sc3n2)c1 | 38.4 | · | · | · | · | ·
COc1cccc(-c2ccc3ncnc(NCc4cccc(F)c4)c3c2)c1 | · | 6.57µM* | · | 3.7µM* | 0.631µM* | 0.891µM*
Cn1ccc2cc(-c3ccc4ncnc(NCc5cccnc5)c4c3)ccc21 | · | 1.85µM* | · | 2.62µM* | 10µM* | 14.1µM*
CCSc1nnc2c(n1)OC(CC)N(C(C)=O)c1ccccc1-2 (configuration not stated) | 11.3 | · | · | · | · | ·
Cc1ccc(NC(=O)CCc2ccc(S(=O)(=O)NC3CCCCC3)cc2)cc1 | -17.4 | ? | ? | ? | · | ·
COc1ccccc1C1c2ccc3ccccc3c2Oc2ncn(CCCO)c(=N)c21 (configuration not stated) | · | 7.38µM* | ? | 2.62µM* | · | ·
c1cncc(-c2ccc3ncnc(NCc4cccs4)c3c2)c1 | -0.4 | ? | · | 9.28µM* | 3.16µM* | 7.08µM*
COc1cccc(OCCCCn2c(-c3ccc(Cl)cc3)nc3ccccc3c2=O)c1 | 15.5 | · | · | · | · | ·
CC(=O)Nc1ccc(OCc2cc(=O)n3ccccc3n2)cc1 | 34.9 | · | · | · | · | ·
COc1ccc(CCNC(=O)c2cc(C(=O)c3cc(Cl)ccc3O)cn(CCc3ccc(OC)cc3)c2=O)cc1 | -38.6 | 1.65µM* | ? | 0.522µM* | · | ·
COc1cccc(-c2ccc3ncnc(NCc4cccs4)c3c2)c1 | ? | 9.28µM* | · | 4.15µM* | 1µM* | 1.12µM*
COc1ccc(-c2nc3sc(CCNC(=O)c4cccc(C(F)(F)F)c4)c(C)n3n2)cc1 | 52.1 | · | · | · | · | ·
O=C1CCSC2(C(=O)N(Cc3ccc(F)cc3)c3ccccc32)N1c1ccc(Cl)cc1 (configuration not stated) | 0.0 | · | · | · | · | ·
C/C(=N\Nc1cccc([N+](=O)[O-])c1)c1cc(F)ccc1O | -26.8 | 27.3% | 10µM* | 44.9% | · | ·
COc1ccccc1NC(=O)Cn1c(=O)n(Cc2nc(-c3ccccc3)no2)c(=O)c2ccccc21 | 7.7 | · | · | · | · | ·
CC(=O)N(Cc1cc2cc(C)ccc2[nH]c1=O)c1cccc(C)c1C | -16.6 | 0.1% | -5.8% | 9.28µM* | · | ·
CCOc1ccc(-c2nc(Cn3c(=O)cc(C)c4c(C)nn(-c5ccc(C)cc5)c43)c(C)o2)cc1 | 26.8 | · | · | · | · | ·
Clc1ccccc1-c1ccc2ncnc(NCc3ccc4c(c3)OCO4)c2c1 | 1.0 | 8.28µM* | · | 3.7µM* | ? | -16.6%
Cc1nn(Cc2ccccc2)c(C)c1C=C1C(=O)NC(=O)NC1=O | 3.3 | 0.3% | 33.1% | 8.28µM* | · | ·
SMILES | HCMV inh | Pf growth 48h | HCV inh | Pf growth 96h | CLK4 cf ADPGlo | CLK4 cf ADP-FP
Cc1c(C(=O)NCC2CCCO2)oc2ccc(S(=O)(=O)N3CC(C)CC(C)C3)cc12 (configuration not stated) | -12.7 | · | 7.8% | 125.5% | · | ·
CC(=O)Nc1ccc(NC(=O)C2=COC3=NC(=O)N(Cc4ccccc4C)CCN23)cc1 | -34.8 | · | · | · | · | ·
COCCn1c(=NC(=O)CCS(=O)(=O)c2ccccc2)sc2cc(C)ccc21 | 147.5 | 93.3% | -26.4% | ? | · | ·
CCOc1ccc(-c2nc(S(=O)(=O)c3ccccc3)c(N3CCC(C(N)=O)CC3)o2)cc1 | 5.5 | ? | 10.8% | 14.7µM* | · | ·
Fc1cccc(CNc2ncnc3ccc(-c4ccc5c(c4)OCO5)cc23)c1 | -92.1* | 4.15µM* | · | 2.94µM* | 0.141µM* | 0.0891µM*
CCC(Oc1ccccc1)C(=O)Nc1ccc2oc(-c3ccc(OC)cc3)nc2c1 (configuration not stated) | 67.6 | · | · | · | · | ·
CN(Cc1ccco1)c1ncnc2ccc(-c3ccoc3)cc12 | -4.6 | ? | · | ? | 0.251µM* | 0.316µM*
COc1cccc(NC(=O)CSc2ncc(S(=O)(=O)c3ccc(C)c(C)c3)c(=O)[nH]2)c1 | 2.4 | · | · | · | · | ·
COc1cccc(-c2ccc3ncnc(NCc4cccc(C)c4)c3c2)c1 | -85.6* | 6.57µM* | · | 3.7µM* | 1.26µM* | 1.78µM*
COc1ccc([C@H]2C[C@@H](O)[C@H](n3cc(-c4ccc(F)cc4)nn3)CN2CC2CCCCC2)cc1 | 8.2 | · | · | · | · | ·
CC(C)(C)OC(=O)CNC(=O)c1[nH]cnc1C(=O)N[C@@H](CCCCNC(=O)OC(C)(C)C)C(=O)OC(C)(C)C | ? | ? | 11.0%[8.37 µM] | ? | · | ·
Clc1ccccc1-c1ccc2ncnc(NCc3cccnc3)c2c1 | 10.5 | -5.1% | · | ? | 12.6µM* | ?
c1cncc(CNc2ncnc3ccc(-c4ccc5c(c4)OCCO5)cc23)c1 | 24.4 | 17.1% | · | 4.1% | 0.398µM* | 0.708µM*
CC(=O)Nc1c(C)nn(-c2ccccc2)c1N1CCC(C(=O)Nc2ccccc2C(F)(F)F)CC1 | 48.5 | · | · | · | · | ·
S=C(SCc1cc(Cl)cc2c1OCOC2)N1CCSCC1 | 52.2 | · | · | · | · | ·
Cn1ccc2cc(-c3ccc4ncnc(NCc5cccs5)c4c3)ccc21 | -71.9* | 2.94µM* | · | 5.22µM* | 14.1µM* | ?
COC(=O)c1ccc(OCC2c3cc(OC)c(OC)cc3CCN2C(=O)c2ccccc2F)cc1 (configuration not stated) | 13.6 | · | · | · | · | ·
CN(Cc1ccon1)C(=O)c1ccc2nc(Cc3cccc(Cl)c3)oc2c1 | ? | -0.3% | -4.5% | 13.1µM* | · | ·
Clc1cccc(-c2ccc3ncnc(NCc4cccnc4)c3c2)c1 | 5.8 | ? | · | 13.1µM* | 4.47µM* | ?
Cc1ccc(CN2CCN(C3CCNCC3)C(=O)C2=O)cc1 | -2.6 | · | · | · | · | ·
Cc1cc2c(cc3c(SCc4ccc(Cl)cc4)nnc(C)n32)o1 | -11.8 | · | · | · | · | ·
c1cncc(-c2ccc3ncnc(NCc4ccc5c(c4)OCO5)c3c2)c1 | -22.2 | ? | · | ? | 7.08µM* | 11.2µM*
Cc1ccc(NC(=O)Cn2nnc(C(=O)NCc3ccco3)c2N)cc1 | -3.7 | · | -2.5% | 0.0% | · | ·
CCCOc1ccc(Nc2nc(SC)ncc2C(=O)OCC)cc1 | 15.9 | · | · | · | · | ·
CCOC(=O)C1=C(CC)OC(N)=C(C#N)C1c1cccs1 (configuration not stated) | 32.3 | -18.8% | 3.5% | · | · | ·
c1nc(NCc2ccc3c(c2)OCO3)c2cc(-c3ccoc3)ccc2n1 | · | ? | · | ? | 0.708µM* | 0.891µM*
c1cncc(CNc2ncnc3ccc(-c4cccnc4)cc23)c1 | 14.0 | ? | · | ? | 7.94µM* | 12.6µM*
CC1CCC2(CC1)SCC(=O)N2c1ccc(F)cc1 (configuration not stated) | -19.9 | 28.8% | 12.2% | 10.6% | · | ·
